In PubChem BioAssay (Tox21):
Results filed as inconclusive are left out. Activity calls are given as the source filed them. Unless noted, calls come from the whole dose curve; as a rule, active = well fitted curve in the direction sought with a large enough effect in the repeat runs; inconclusive = weak or mixed curves; inactive = no such curve, though single readings can be large; an effect the other way counts as inactive or inconclusive.

How the values were obtained:
[1] = qHTS assay for small molecule agonists of the p53 signaling pathway (AID 651631; calls by dose curve; note: nearly all actives have a fitted effect of over 15% in size)
Method in brief: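 p53RE-bla HCT-116 cells; compounds 16 h, 37 °C; LiveBLAzer B/G FRET substrate 2 h RT; fluorescence intensity read-out, qHTS format.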

[2] = qHTS assay for small molecules that induce genotoxicity in human embryonic kidney cells expressing luciferase-tagged ATAD5 (AID 651632); note: nearly all actives have a fitted effect of over 15% in size
Method in brief: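 Reporter cells (HEK293T) express luciferase-tagged ATAD5, a protein that accumulates after DNA damage. Treat 16 hr at 37C/5% CO2, add Amplite, wait 30 min at RT, and read luminescence.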

[3] = qHTS assay for small molecule agonists of the p53 signaling pathway - cell viability (AID 651633; calls by dose curve;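 note: p53RE-bla HCT reporter cells with a stable beta-lactamase p53 reporter; series mostly up to about 83 µM; nearly all actives have a fitted effect of over 30% in size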)
Method in brief: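 p53RE-bla cells were treated with compound for 16 hours at 37 C. Cytotoxicity was then measured as CellTiter-Glo luminescence after 30 min at room temperature.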

[4] = qHTS assay for small molecules that induce genotoxicity in human embryonic kidney cells expressing luciferase-tagged ATAD5 - cell viability (AID 651634; calls by dose curve; note: nearly all actives have a fitted effect of over 25% in size)
Method in brief: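 Seeding of 2,000 HEK293T ATAD5-luciferase cells per well preceded pin-tool compound transfer. Plates sat 15.5 hr at 37C under 5% CO2, then fluorescence was read after 30 min with CellTiter-Fluor.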

[5] = qHTS assay for small molecule disruptors of the mitochondrial membrane potential - cell viability (AID 720634; calls by dose curve;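 note: human HepG2 liver cancer cells; series mostly up to about 83 µM; nearly all actives have a fitted effect of over 20% in size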)
Method in brief: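 Measuring cytotoxicity alongside mitochondrial potential, the screen quantified ATP by luminescence in HepG2 cells after 1 hr compound incubation and a 30 min room-temperature CellTiter-Glo step.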

[6] = qHTS assay to test for compound auto fluorescence at 590 nm (red) in HepG2 cells (AID 720674)
Method in brief: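 Fluorescence at 590 nm emission following 540 nm excitation was recorded from HepG2 wells one hour after compound transfer, with DMSO-only wells as vehicle and Rose Bengal sodium equivalency as the scale.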

[7] = qHTS assay to test for compound auto fluorescence at 535 nm (green) in HepG2 cells (AID 720675)
[8] = qHTS assay to test for compound auto fluorescence at 460 nm (blue) in HEK293 cells (AID 720678)
Method in brief: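 Cells were seeded and left to adhere for 4-5 hr at 37C. Compounds were then pin-transferred. After an overnight incubation at 37C under 5% CO2, intrinsic fluorescence at 405/460 nm was measured and referenced to triamterene.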

[9] = qHTS assay to test for compound auto fluorescence at 590 nm (red) in HEK293 cells (AID 720679)
Method in brief: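 Each well held 2,000 HEK293 cells in medium containing 10% dialyzed FBS. Following 4-5 hr attachment at 37C, 23 nL test compound or DMSO was added; plates sat overnight, and red fluorescence (540/590nm) was recorded.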

[10] = qHTS assay to test for compound auto fluorescence at 535 nm (green) in HEK293 cells (AID 720680)
[11] = qHTS assay to test for compound auto fluorescence at 460 nm (blue) in HEK293 cell free culture (AID 720681)
Method in brief: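 Compounds were added to cell-free DMEM with 10% FBS and fluorescence read directly. The blue channel used 405 nm excitation and 460 nm emission, with triamterene as the reference fluorophore.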

[12] = qHTS assay to test for compound auto fluorescence at 535 nm (green) in HEK293 cell free culture (AID 720682)
Method in brief: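 Cell-free medium (DMEM, 10% FBS) receives compound or DMSO by pintool. Plate read directly at Ex 485/Em 535 nm. Signal converted to fluorescein equivalency.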

[13] = qHTS assay to test for compound auto fluorescence at 590 nm (red) in HEK293 cell free culture (AID 720683)
Method in brief: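 Cell-free wells of DMEM with 10% FBS received compound, and intrinsic fluorescence was read at excitation/emission 540/590 nm. Values expressed as equivalence to Rose Bengal sodium.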

[14] = qHTS assay to test for compound auto fluorescence at 590 nm (red) in HepG2 cell free culture (AID 720684)
Method in brief: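 Compounds are added to culture medium (MEM, 10% FBS) lacking cells, then fluorescence is read at excitation 540 nm, emission 590 nm, with Rose Bengal sodium as the equivalency standard.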

[15] = qHTS assay to test for compound auto fluorescence at 460 nm (blue) in HepG2 cell free culture (AID 720685)
Method in brief: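 Compound (23 nL) or DMSO pinned into cell-free MEM with 10% FBS; blue fluorescence read at 405/460 nm excitation/emission, expressed as auto-fluorescence equivalency to triamterene.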

[16] = qHTS assay to test for compound auto fluorescence at 535 nm (green) in HepG2 cell free culture (AID 720686)
[17] = qHTS assay to test for compound auto fluorescence at 460 nm (blue) in HepG2 cells (AID 720687)
Method in brief: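 HepG2 cells in MEM with 10% FBS, attached overnight at 37 C, were exposed to compound or DMSO for 1 hr at 37 C, 5% CO2. Blue fluorescence was read at 405/460 nm, with triamterene as reference fluorophore.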

[18] = biological target: Glucocorticoid receptor (Homo sapiens) (UniProt P04150); test: qHTS assay to identify small molecule agonists of the glucocorticoid receptor (GR) signaling pathway (AID 720691; active = well fitted activation curve with a large enough effect in the signal ratio in the repeat runs, not every such curve was filed as active; the % refers to the signal ratio)
Method in brief: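 Reporter read-out: fluorescence intensity following 2 h room-temperature LiveBLAzer B/G FRET substrate loading. Prior step: GR-bla HeLa cells held 4 h, then treated 18 h at 37 C.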

[19] = biological target: Glucocorticoid receptor (Homo sapiens) (UniProt P04150); test: qHTS assay to identify small molecule antagonists of the glucocorticoid receptor (GR) signaling pathway (AID 720692; active = well fitted inhibition curve with a large enough effect in the signal ratio in the repeat runs, not every such curve was filed as active; the % refers to the signal ratio)
Method in brief: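 Dexamethasone (5 nM final) stimulated a stably integrated GRE-beta-lactamase reporter in HeLa cells during 18 h co-incubation with compounds; signal was quantified as fluorescence intensity of B/G FRET substrate after 2 h.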
% is set by controls: 0 for no effect and ±100 for the full control effect.

Glucocorticoid receptor (Homo sapiens), sequence (P04150 whole entry, looked up): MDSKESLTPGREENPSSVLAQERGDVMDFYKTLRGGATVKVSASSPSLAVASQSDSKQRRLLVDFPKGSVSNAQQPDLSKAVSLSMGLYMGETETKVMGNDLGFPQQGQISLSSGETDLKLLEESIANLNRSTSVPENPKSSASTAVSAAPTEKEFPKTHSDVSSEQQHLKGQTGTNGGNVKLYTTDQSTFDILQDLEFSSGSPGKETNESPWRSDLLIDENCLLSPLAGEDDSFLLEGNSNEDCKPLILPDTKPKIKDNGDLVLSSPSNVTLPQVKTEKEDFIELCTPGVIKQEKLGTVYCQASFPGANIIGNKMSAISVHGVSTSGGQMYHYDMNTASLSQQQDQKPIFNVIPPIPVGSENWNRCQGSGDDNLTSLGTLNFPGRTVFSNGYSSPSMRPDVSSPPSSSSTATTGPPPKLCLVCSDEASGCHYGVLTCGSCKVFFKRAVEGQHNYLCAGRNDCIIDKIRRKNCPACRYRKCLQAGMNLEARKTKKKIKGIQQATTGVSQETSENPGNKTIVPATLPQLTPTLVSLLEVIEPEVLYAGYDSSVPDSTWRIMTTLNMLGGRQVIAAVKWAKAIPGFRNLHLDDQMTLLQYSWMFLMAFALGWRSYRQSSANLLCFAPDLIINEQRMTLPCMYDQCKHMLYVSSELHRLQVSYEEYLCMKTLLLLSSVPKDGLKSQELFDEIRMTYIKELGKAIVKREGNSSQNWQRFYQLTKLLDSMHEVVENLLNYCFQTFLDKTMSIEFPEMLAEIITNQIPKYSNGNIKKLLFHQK

CCOC(C)=O
inactive: Potency [1] | Potency [2] | Potency [3] | Potency [4] | Potency [5] | outcome [6] | outcome [7] | Potency [8] | outcome [9] | outcome [10] | Potency [11] | outcome [12] | outcome [13] | outcome [14] | Potency [15] | outcome [16] | Potency [17] | Potency [18]

C=C(C)CCCC(C)CCO (centres undefined)
inactive: Potency [1] | Potency [2] | Potency [3] | Potency [4] | Potency [5] | outcome [6] | Potency [8] | outcome [9] | outcome [10] | Potency [11] | outcome [14] | Potency [15] | outcome [16] | Potency [17]

CCCCCCCCCCC(=O)O
inactive: Potency [1] | Potency [2] | Potency [3] | Potency [4] | Potency [5] | outcome [6] | Potency [8] | outcome [9] | outcome [10] | Potency [11] | outcome [12] | outcome [13] | outcome [14] | Potency [15] | outcome [16] | Potency [17] | Potency [18]

CCn1cc(C(=O)O)c(=O)c2cc(F)c(N3CCNCC3)cc21
inactive: Potency [1] | Potency [2] | Potency [3] | Potency [4] | Potency [5] | outcome [6] | outcome [7] | Potency [8] | outcome [9] | outcome [10] | Potency [11] | outcome [13] | outcome [14] | Potency [15] | outcome [16] | Potency [17] | Potency [18] | Potency [19]

CCCCCC[C@@H](O)C/C=C\CCCCCCCC(=O)OCC(O)CO (some centres undefined)
inactive: Potency [1] | Potency [2] | Potency [3] | Potency [4] | Potency [5] | outcome [6] | outcome [7] | Potency [8] | outcome [9] | outcome [10] | Potency [11] | outcome [12] | outcome [14] | Potency [15] | outcome [16] | Potency [17] | Potency [18]

CCC(C)COC(=O)CC(C)C (centres undefined)
inactive: Potency [1] | Potency [2] | Potency [3] | Potency [4] | Potency [5] | outcome [6] | outcome [7] | Potency [8] | outcome [9] | outcome [10] | Potency [11] | outcome [12] | outcome [13] | outcome [14] | Potency [15] | outcome [16] | Potency [17]

C=C(C)[C@@H]1CCC2=CCC[C@@H](C)[C@]2(C)C1
inactive: Potency [1] | Potency [2] | Potency [3] | Potency [4] | Potency [5] | outcome [6] | outcome [7] | Potency [8] | outcome [9] | outcome [10] | Potency [11] | outcome [12] | outcome [13] | outcome [14] | Potency [15] | outcome [16] | Potency [17] | Potency [18]

CC(O)c1ccccc1 (centres undefined)
inactive: Potency [1] | Potency [2] | Potency [3] | Potency [4] | Potency [5] | outcome [7] | Potency [8] | outcome [9] | outcome [10] | Potency [11] | outcome [12] | outcome [13] | outcome [14] | Potency [15] | outcome [16] | Potency [17]

OC(CCN1CCCC1)(c1ccccc1)C1CCCCC1 (centres undefined)
inactive: Potency [1] | Potency [2] | Potency [3] | Potency [4] | Potency [5] | fluorescence, relative to Rose Bengal [6] 0.15% [at 18.6 µM] | fluorescence, % of fluorescein control [7] 0.0313% [at 18.6 µM] | fluorescence, % of triamterene [8] 0.0017% [at 18.6 µM] | fluorescence, % of fluorescent control [9] -0.0138% [at 18.6 µM] | fluorescence, % of fluorescein [10] 6.8e-05% [at 18.6 µM] | fluorescence, % of fluorescent control [11] -0.0085% [at 18.6 µM] | activity change [12] 0.0202% [at 18.6 µM] | fluorescence, % of fluorescent control [13] -0.206% [at 18.6 µM] | fluorescence, % of Rose Bengal [14] -0.161% [at 18.6 µM] | fluorescence, % of fluorescent control [15] 0.0206% [at 18.6 µM] | fluorescence, % of fluorescein control [16] -0.0329% [at 18.6 µM] | fluorescence, % of fluorescent control [17] 0.0411% [at 18.6 µM] | Potency [18]

Cc1cscn1
inactive: Potency [1] | Potency [2] | Potency [3] | Potency [4] | Potency [5] | outcome [7] | Potency [8] | outcome [9] | outcome [10] | Potency [11] | outcome [13] | outcome [14] | Potency [15] | outcome [16] | Potency [17]

CC=C(Cl)Cl
inactive: Potency [1] | Potency [2] | Potency [3] | Potency [4] | Potency [5] | outcome [6] | outcome [7] | Potency [8] | outcome [9] | outcome [10] | Potency [11] | outcome [12] | outcome [14] | Potency [15] | outcome [16] | Potency [17] | Potency [18]

C(=C\c1ccccc1)/c1ccccc1
inactive: Potency [1] | Potency [2] | Potency [3] | Potency [4] | Potency [5] | outcome [6] | outcome [7] | Potency [8] | outcome [9] | outcome [10] | Potency [11] | outcome [12] | outcome [13] | outcome [14] | Potency [15] | outcome [16] | Potency [17]

CN1CCCN=C1COC(=O)C(O)(c1ccccc1)C1CCCCC1 (centres undefined)
inactive: Potency [1] | Potency [2] | Potency [3] | Potency [4] | Potency [5] | outcome [7] | Potency [8] | outcome [9] | outcome [10] | Potency [11] | outcome [12] | outcome [13] | outcome [14] | Potency [15] | outcome [16] | Potency [17] | Potency [18] | Potency [19]

CCC1(CO)COCOC1
inactive: Potency [1] | Potency [2] | Potency [3] | Potency [4] | Potency [5] | outcome [6] | outcome [7] | Potency [8] | outcome [9] | outcome [10] | Potency [11] | outcome [12] | outcome [13] | outcome [14] | Potency [15] | outcome [16] | Potency [17] | Potency [18] | Potency [19]
